NR2F2 inh = inhibitors of human COUP-TFII (NR2F2); inhibition, % at 8.6 µM; actives 0.7% (n = 370,000); HEK293T NGFI-A luciferase reporter, luminescence; P24468;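 active = inhibition above a per-plate cutoff, mean inhibition of test wells between control levels plus 3 SD, cut at about 38% in these data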;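 also: cells cotransfected with COUP-TFII expression vector driving the NGFI-A reporter; 0% = median of COUP-TF2 test wells and 100% = reporter-only cells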
NCOA2 inhibitor = human SRC2 (NCOA2) inhibition | inhibition, % at 9 µM | Q15596 | AID 651957 | actives 0.17% (n = 370,000) | HEK293 GAL4-SRC2 luciferase reporter, luminescence;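 active = inhibition above the mean inhibition of all tested compounds plus 3 SD, set per campaign, cut at about 52% in these data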;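 also: 0% = DMSO treated cells and 100% = cells given Gossypol at 36 µM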
NCOA3 inh = inhibits human SRC3 coactivator | actives 0.17% (n = 360,000) | inhibition, % at 3.6 µM | HEK293 GAL4-SRC3 luciferase reporter, luminescence | AID 588352;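 active = inhibition above a per-campaign cutoff, the mean of all compounds plus 3 SD, cut at about 60% in these data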;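 also: 0% = DMSO-treated cells and 100% = gossypol-treated cells at 36 µM; higher means less SRC3-driven luciferase light from the GAL4 reporter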
NCOA1 inh = human NCOA1 inhibition; actives 0.12% (n = 360,000); inhibition, % at 3.6 µM; HEK293 GAL4-SRC1 luciferase reporter, luminescence; AID 588354; Q15788;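 active = inhibition above the campaign mean plus 3 SD, with each screening campaign given its own cutoff, cut at about 60% in these data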;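 also: 0% = DMSO treated cells and 100% = gossypol at 36 µM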
Gli-Sufu block = antagonists of Gli-Sufu signaling. actives 0.74% (n = 340,000). inhibition, % at 5 µM. Sufu-KO-LIGHT fibroblasts, Gli luciferase reporter luminescence;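 active = inhibition above about 55%, limit read from the data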;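 also: 0% = DMSO-treated cells and 100% = wells with medium but no cells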
NR5A2 inv ag = NR5A2 inverse agonism in reporter assay; actives 0.13% (n = 360,000); inhibition, % at 3.6 µM; HEK293T StAR-luciferase reporter, LRH-1 transfected, 24 h;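 active = inhibition above the mean inhibition of all tested compounds plus 3 SD, cut at about 73% in these data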;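 also: 0% = DMSO wells and 100% = reporter-only cells lacking LRH-1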
Target sequence (O00482 whole entry, looked up): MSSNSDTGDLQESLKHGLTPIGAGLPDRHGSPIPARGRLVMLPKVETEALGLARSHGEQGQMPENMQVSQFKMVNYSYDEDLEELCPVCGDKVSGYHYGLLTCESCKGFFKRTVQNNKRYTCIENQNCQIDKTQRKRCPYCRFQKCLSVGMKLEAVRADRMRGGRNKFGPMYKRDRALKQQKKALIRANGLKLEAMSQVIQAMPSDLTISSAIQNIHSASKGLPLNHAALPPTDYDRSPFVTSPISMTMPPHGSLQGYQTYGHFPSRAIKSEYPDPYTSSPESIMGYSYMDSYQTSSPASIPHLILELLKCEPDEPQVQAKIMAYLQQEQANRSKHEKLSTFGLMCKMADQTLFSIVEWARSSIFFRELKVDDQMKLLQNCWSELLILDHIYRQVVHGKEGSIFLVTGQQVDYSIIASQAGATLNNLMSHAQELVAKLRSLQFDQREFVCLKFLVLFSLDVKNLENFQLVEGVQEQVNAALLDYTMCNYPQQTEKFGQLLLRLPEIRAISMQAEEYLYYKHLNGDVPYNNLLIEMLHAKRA
Gli-Sufu confirm = confirmation of Gli-SUFU pathway antagonists. shares compounds with Gli-Sufu block. Sufu-KO-LIGHT cells, Gli luciferase reporter, luminescence. inhibition, % at 5 µM. actives 40% (n = 2,500);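 active = mean inhibition at 5 µM reaching about 45%, limit read from the data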;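 also: plate controls were DMSO-treated cells for no effect and wells lacking cells for full effect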
SufuKO cytotox = cytotoxicity counter-screen for Gli-SUFU antagonists; shares compounds with Gli-Sufu block; Sufu-KO-LIGHT cells cytotoxicity, ATP luminescence; cytotoxicity, % at 5 µM; actives 32% (n = 2,500); AID 651994;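 active = mean cytotoxicity at 5 µM above about 25%, limit read from the data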;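 also: cells exposed to compound overnight for roughly 16 to 18 hours; plate controls were DMSO wells with cells for no effect and medium without cells for full effect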
Wnt3a cs = inhibits Wnt3a reporter, counter-screen for Gli-SUFU antagonists; shares compounds with Gli-Sufu block; Wnt-LIGHT cells, Wnt3a-driven luciferase reporter, luminescence; inhibition, % at 6.25 µM; actives 20% (n = 2,500);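 active = mean inhibition above about 25%, limit read from the data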
Gal4-VP16 ctr = VP16 inhibition counter-screen for COUP-TFII; HEK293 Gal4-VP16 luciferase reporter, luminescence; inhibition, % at 8.5 µM; AID 687007; actives 25% (n = 2,500); shares compounds with NR2F2 inh; in the data active = inhibition above about 13%
NR2F2 inh conf = COUP-TFII (NR2F2) inhibition, confirmation assay; shares compounds with NR2F2 inh; actives 45% (n = 2,500); HEK293 NGFI-A luciferase reporter, luminescence; inhibition, % at 8.5 µM; AID 687008;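 active = mean inhibition over three repeats above a set limit taken from the earlier primary screen, cut at about 38% in these data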;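 also: 100% = cells given the luciferase reporter alone without the COUP-TF2 vector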
Numbers without * were called inactive; . = no result given; ! = not active in a repeat. The list is not random: actives were taken first. Their share in the collection is about 1.3%.

SMILES	NR2F2 inh	NCOA2 inhibitor	NCOA3 inh	NCOA1 inh	Gli-Sufu block	NR5A2 inv ag	Gli-Sufu confirm	SufuKO cytotox	Wnt3a cs	Gal4-VP16 ctr	NR2F2 inh conf
CC(=O)c1c(C)[nH]c(C(=O)OCC(=O)Nc2ccc(Cl)cc2[N+](=O)[O-])c1C	63*	32	36	20	75*	44	75*	31*	24	5	60*
COc1ccc(-c2cn(-c3ccc(OC)cc3)c3[n+]2-c2ccccc2CC3)cc1	62*	-16	69*	47	88*	72	91*	46*	26*	12	55*
CCn1cc(CN(C)S(=O)(=O)c2ccc3ccccc3c2)c(C)n1	51*	-4	30	-1	53	45	50*	22	28*	2	51*
COc1ccc(CC(=O)Nc2ccncc2Cl)cc1	51*	24	21	-3	66*	44	54*	26*	31*	-4	32
O=C(N/N=C\c1ccc(-c2ccccc2[N+](=O)[O-])o1)C1COc2ccccc2O1 (stereo not drawn)	10	8	18	0	4	24	.	.	.	.	.
CN1/C(=C\P(=O)(N(C)C)N(C)C)C(C)(C)c2ccccc21	46*	5	12	4	76*	26	70*	30*	29*	-6	0
CN(c1ccc(C(=O)N2CCN(Cc3ccc4c(c3)OCO4)CC2)cc1)S(=O)(=O)c1ccccc1	48*	36	26	28	7	37	.	.	.	9	35
O=C(N/N=C/c1ccc([N+](=O)[O-])s1)c1ccncc1	.	.	26	-3	17	44	.	.	.	.	.
Cc1ccc(-c2c[n+]3c(n2-c2ccccc2)SCC3)cc1	65*	14	42	22	84*	29	83*	23	38*	0	25
CC(C)(C)OC(=O)CNC(=O)c1nc[nH]c1C(=O)NCc1ccc(CNC(=O)OC(C)(C)C)cc1	13	-11	-2	7	17	12	.	.	.	.	.
O=C(c1cc2sccc2n1Cc1ccc(F)cc1)N1CCN(c2nc3ccccc3s2)CC1	56*	36	18	10	64*	25	70*	27*	-16	4	29
CCOC(=O)C1=C(Nc2ccc(Br)cc2)C(=O)N(CC)C1	18	-1	.	.	.	.	.	.	.	.	.
CCCCCC(=O)Nc1cccc(C2=NOC3(C2)C[C@@H](C(N)=O)N(C(=O)Cc2ccc([N+](=O)[O-])cc2)C3)c1 (stereo partly drawn)	-3	-16	-4	-11	4	5	.	.	.	.	.
Cc1ccc2nc(CN(C)C(=O)[C@@H](Cc3ccccc3)NC(=O)[C@H]3O[C@@H](n4cnc(C(N)=O)n4)[C@H](O)[C@@H]3O)[nH]c2c1	-12	-2	.	.	.	.	.	.	.	.	.
O=C(NCCNc1ccnc2cc(Cl)ccc12)c1ccccc1F	55*	16	-4	19	67*	20	50*	17	-22	-8	36
Cc1cc(C)cc(-n2ccn(CC(=O)NCCc3ccccc3)c(=O)c2=O)c1	12	3	-11	10	54	11	14	17	-20	.	.
CCCCCCCC[n+]1cccc(C(=O)N(CC)CC)c1	8	3	15	1	-1	-8	.	.	.	.	.
O=C(CN1C(=O)c2ccccc2S1(=O)=O)c1ccc(F)cc1	40*	32	46	14	76*	-16	83*	4	91*	-23	14
O=C(NCCc1cn2ccccc2n1)c1cc(COc2ccc3ncccc3c2)on1	64*	2	33	15	44	17	.	.	.	-3	83*
O=C(Nc1ccc2oc(-c3ccncc3)nc2c1)c1ccccc1F	1	-12	-50	-42	-17	-35	.	.	.	.	.
CN1CCN(C(=O)c2cc3ccccc3[nH]2)CC1	12	-17	-11	-14	53	20	14	14	-7	.	.
O=C(c1ccccc1)N1CCC(c2nc(-c3ccc(S(=O)(=O)NCC4CCCO4)cc3)no2)CC1 (stereo not drawn)	18	13	10	9	40	12	.	.	.	.	.
O=C(Cc1ccc(Cl)cc1Cl)Nc1ccncc1Cl	40*	21	21	27	73*	60	49*	23	32*	5	42*
CCCCN(C(C)=O)c1ccc2c(c1)C1CC2CCN1C(=O)OCc1ccccc1 (stereo not drawn)	55*	17	23	16	56*	14	64*	31*	3	1	39*
Clc1ccc(C[n+]2cc(-c3ccccc3)n3c2CCCCC3)c(Cl)c1	42*	13	49	-8	86*	26	87*	44*	25	11	22
SMILES	NR2F2 inh	NCOA2 inhibitor	NCOA3 inh	NCOA1 inh	Gli-Sufu block	NR5A2 inv ag	Gli-Sufu confirm	SufuKO cytotox	Wnt3a cs	Gal4-VP16 ctr	NR2F2 inh conf
CC(=O)c1cn(CC(=O)Nc2c(C)cccc2C)c2ccccc12	37	20	22	15	-9	19	.	.	.	.	.
Cc1ccc(S(=O)(=O)NCc2ccncc2)c(C)c1C	68*	16	25	22	76*	42	74*	28*	37*	2	57*
c1ccc(CN2CCC(CNc3ncnc4ccccc34)C2)cc1 (stereo not drawn)	41*	32	13	17	23	21	.	.	.	-1	15
Cc1ccc(OCCOC(=O)c2cc(S(=O)(=O)N3CCCCC3)ccc2N2CCOCC2)cc1	14	6	0	3	55*	6	65*	28*	3	.	.
CCN(CC)S(=O)(=O)c1cccc(NC(=O)/C=C/c2cccc([N+](=O)[O-])c2)c1	10	10	13	18	51	37	23	14	-45	.	.
C=CCn1c(SCn2nnc3ccccc3c2=O)nc2scc(-c3cccs3)c2c1=O	-6	-9	9	14	52	-11	14	21	0	.	.
Cc1ccc(NC(=O)/C=C/c2ccc([N+](=O)[O-])s2)cc1	-13	-1	-22	-53	18	-8	.	.	.	.	.
S=C(NCCCN1CCOCC1)N1CCN(c2nc(-c3ccc(Cl)cc3)cs2)CC1	58*	25	22	16	52	16	37	17	-81	-2	28
Clc1ccc(-n2ncc3c(NCCN4CCOCC4)ncnc32)cc1	56*	37	58	42	54	43	66*	18	59*	-29	48*
O=S(=O)(c1cc(C(F)(F)F)ccc1Cl)N1CCN(c2ncnc3ccccc23)CC1	42*	34	19	17	61*	32	61*	19	44*	15*	60*

Source: PubChem (several laboratories)
